Reference: PubChem BioAssay (NCATS)
Records with an inconclusive call do not appear. Entries that show only a call come without a potency. Values without a mark were called inactive. The source made the active and inactive calls. Calls come from the whole dose curve; as a rule, active = well fitted curve in the direction sought with a large enough effect; inconclusive = small, poorly fitted or top-dose-only effect, or another doubt; inactive = no such curve, though single readings can be large; an effect the other way counts as inactive or inconclusive.

How the values were obtained:
[1] = qHTS of pediatric cancer cell lines to identify multiple opportunities for drug repurposing: Primary screen for control Hh wild type fibroblast cells (AID 1347106);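 note: a drop in luminescence marks cytotoxicity and a rise apparent proliferation; nearly all actives have a fitted effect of over 55% in size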
Outline: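 Cells (500-1,000/well) in growth media were settled 5 h at 37 degrees C, then given compounds for 48 h. Viability was read as CellTiter-Glo luminescence. Primary runs used MIPE at 11 points (0.78 nM-46 µM) and NPC at 8 points (0.59 nM-46 µM); follow-ups used 11 points.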

[2] = qHTS of pediatric cancer cell lines to identify multiple opportunities for drug repurposing: Primary screen for Rh30 cells (AID 1347107); note: nearly all actives have a fitted effect of over 75% in size
Outline: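 Viability after 48 h compound treatment at 37C, 500-1,000 cells/well, read as ATP luminescence with CellTiter-Glo. Primary screens used 11-point (MIPE, 0.78 nM-46 µM) or 8-point (NPC, 0.59 nM-46 µM) final concentrations; follow-up screens used 11-point dilutions.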

[3] = qHTS of pediatric cancer cell lines to identify multiple opportunities for drug repurposing: Primary screen for Rh41 cells (AID 1347108);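 note: luminescence drop marks cytotoxic hits; nearly all actives have a fitted effect of over 70% in size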
Outline: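 Readout: CellTiter-Glo luminescence, 48 h treatment. Controls DMSO (neutral) and bortezomib 2.3 µM final (positive). Potency and efficacy taken from primary-screen concentration-response curves.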
Note: series mostly up to about 46 µM.

SMILES: CN1C[C@@H]2C[C@H]1CN2c1cc2c(cc1F)c(=O)c(C(=O)O)cn2C1CC1
- outcome [1]: inactive
- outcome [2]: inactive
- outcome [3]: inactive

SMILES: OC(CCN1CCCC1)(c1ccccc1)C1CCCCC1 (configuration not stated)
- outcome [1]: inactive
- outcome [2]: inactive
- outcome [3]: inactive

SMILES: CC[N+](CC)(CC(=O)Nc1c(C)cccc1C)Cc1ccccc1
- outcome [1]: inactive
- outcome [2]: inactive
- outcome [3]: inactive

SMILES: COC(=O)c1ccccc1C(=O)c1ccc(OCCN2CCCCC2)cc1
- outcome [1]: inactive
- outcome [2]: inactive
- outcome [3]: inactive

SMILES: O=C(/C=C/c1ccc(O)c(O)c1)O[C@@H]1C[C@@](OC(=O)/C=C/c2ccc(O)c(O)c2)(C(=O)O)C[C@@H](O)[C@@H]1O
- outcome [1]: inactive
- outcome [2]: inactive
- outcome [3]: inactive

SMILES: O=c1[nH]c(=O)n([C@H]2C[C@H](O)[C@@H](CO)O2)cc1I
- outcome [1]: inactive
- outcome [2]: inactive

SMILES: C[C@@H](c1ncncc1F)C(O)(Cn1cncn1)c1ccc(F)cc1F (some centres not stated)
- outcome [1]: inactive
- outcome [2]: inactive
- outcome [3]: inactive

SMILES: COc1ccc2cc(CCC(C)=O)ccc2c1
- outcome [1]: inactive
- outcome [2]: inactive
- outcome [3]: inactive

SMILES: NS(=O)(=O)c1ccc(NC(=O)CCC(=O)O)cc1
- outcome [1]: inactive
- outcome [2]: inactive
- outcome [3]: inactive

SMILES: Nc1ccc(S(=O)(=O)c2ccc(N)cc2)cc1
- outcome [1]: inactive
- outcome [2]: inactive
- outcome [3]: inactive

SMILES: CCCCCCCC(=O)OCC(O)CO (configuration not stated)
- outcome [1]: inactive
- outcome [2]: inactive
- outcome [3]: inactive

SMILES: O=C(NCN1CCOCC1)c1cnccn1
- outcome [1]: inactive
- outcome [2]: inactive
- outcome [3]: inactive

SMILES: CC1(c2ccccc2)OC(C(=O)O)=CC1=O (configuration not stated)
- outcome [1]: inactive
- outcome [2]: inactive
- outcome [3]: inactive

SMILES: O=c1[nH]cnc2nc[nH]c12
- outcome [1]: inactive
- outcome [2]: inactive
- outcome [3]: inactive

SMILES: Cn1cc(C(=O)[C@@H]2CCc3nc[nH]c3C2)c2ccccc21
- outcome [1]: inactive
- outcome [2]: inactive
- outcome [3]: inactive

SMILES: Cc1ccsc1/C=C/C1=NCCCN1C
- outcome [1]: inactive
- outcome [2]: inactive
- outcome [3]: inactive

SMILES: Cc1cccc(C(=O)O)c1O
- outcome [1]: inactive
- outcome [2]: inactive
- outcome [3]: inactive

SMILES: CC(=O)Oc1cccc(C)c1
- outcome [1]: inactive
- outcome [2]: inactive
- outcome [3]: inactive

SMILES: NS(=O)(=O)c1cc(C2(O)NC(=O)c3ccccc32)ccc1Cl (configuration not stated)
- outcome [1]: inactive
- outcome [2]: inactive
- outcome [3]: inactive

SMILES: OCCN1C[C@H](O)[C@@H](O)[C@H](O)[C@H]1CO
- outcome [1]: inactive
- outcome [2]: inactive
- outcome [3]: inactive

SMILES: CC(CN(C)C)C(C)(O)Cc1ccc(Cl)cc1 (configuration not stated)
- outcome [1]: inactive
- outcome [2]: inactive
- outcome [3]: inactive

SMILES: Cc1cc(NC(=O)C2=C(O)c3ccccc3S(=O)(=O)N2C)no1
- outcome [1]: inactive
- outcome [2]: inactive
- outcome [3]: inactive

SMILES: C=CCNC(N)=S
- outcome [1]: inactive
- outcome [2]: inactive
- outcome [3]: inactive

SMILES: O=C(NCCCN1CCOCC1)c1ccc(Cl)cc1
- outcome [1]: inactive
- outcome [2]: inactive
- outcome [3]: inactive

SMILES: Cc1c(NC(C)C)c(=O)n(-c2ccccc2)n1C
- outcome [1]: inactive
- outcome [2]: inactive
- outcome [3]: inactive

SMILES: O=C1c2ccccc2C(=O)C1c1ccc(Br)cc1
- outcome [1]: inactive
- outcome [2]: inactive
- outcome [3]: inactive

SMILES: NC(=O)N[C@@H](CCC(=O)O)C(=O)O
- outcome [1]: inactive
- outcome [2]: inactive
- outcome [3]: inactive

SMILES: O=C1C(c2[nH]c3ccccc3c2O)=Nc2ccccc21
- outcome [1]: inactive
- outcome [2]: inactive
- outcome [3]: inactive

SMILES: Cc1c(Cn2ccnc2)c2ccccc2n1CCC(=O)O
- outcome [1]: inactive
- outcome [2]: inactive
- outcome [3]: inactive

SMILES: C[N+]1(C)CCCC(OC(=O)C(O)(c2ccccc2)c2ccccc2)C1 (configuration not stated)
- outcome [1]: inactive
- outcome [2]: inactive
- outcome [3]: inactive

SMILES: C/C=C/C(=O)N(CC)c1ccccc1C
- outcome [1]: inactive
- outcome [2]: inactive
- outcome [3]: inactive

SMILES: NS(=O)(=O)c1cc2c(cc1C(F)(F)F)NCNS2(=O)=O
- outcome [1]: inactive
- outcome [2]: inactive
- outcome [3]: inactive

SMILES: COC(=O)c1ccc(O)cc1
- outcome [1]: inactive
- outcome [2]: inactive
- outcome [3]: inactive

SMILES: CC(C)c1cc2c(cc1S(=O)(=O)O)[C@@]1(C)CCC[C@@](C)(C(=O)O)[C@@H]1CC2
- outcome [1]: inactive
- outcome [2]: inactive
- outcome [3]: inactive

SMILES: OCC(O)CS (configuration not stated)
- outcome [1]: inactive
- outcome [2]: inactive
- outcome [3]: inactive

SMILES: CN1CC(=O)NC1=N
- outcome [1]: inactive
- outcome [2]: inactive
- outcome [3]: inactive

SMILES: CCCCCCCCCCOc1cc2c(=O)c(C(=O)OCC)c[nH]c2cc1OCC
- activity change, negative = cytotoxic [1]: 1.24% [at 4.84 µM]
- activity change, negative = cytotoxic [2]: 19.2% [at 4.84 µM]
- activity change, negative = cytotoxic [3]: 18.9% [at 4.84 µM]

SMILES: O=C1CC[C@@H](C(=O)O)N1
- outcome [1]: inactive
- outcome [2]: inactive
- outcome [3]: inactive

SMILES: CCCNC(C)(C)COC(=O)c1ccccc1
- outcome [1]: inactive
- outcome [2]: inactive
- outcome [3]: inactive

SMILES: C[N+](C)(C)CC(O)CC(=O)[O-] (configuration not stated)
- outcome [1]: inactive
- outcome [2]: inactive
- outcome [3]: inactive

SMILES: O=C(Cn1ccnc1[N+](=O)[O-])NCCO
- outcome [1]: inactive
- outcome [2]: inactive
- outcome [3]: inactive

SMILES: CC(=O)Oc1cccc(O)c1
- outcome [1]: inactive
- outcome [2]: inactive
- outcome [3]: inactive

SMILES: Cc1c(I)c(=O)n(-c2ccccc2)n1C
- outcome [1]: inactive
- outcome [2]: inactive
- outcome [3]: inactive

SMILES: CC(=O)N1C[C@H](O)C[C@H]1C(=O)O
- outcome [1]: inactive
- outcome [2]: inactive
- outcome [3]: inactive

SMILES: CN1CCCN=C1COC(=O)C(O)(c1ccccc1)C1CCCCC1 (configuration not stated)
- outcome [1]: inactive
- outcome [2]: inactive
- outcome [3]: inactive

SMILES: Nc1ccncc1N
- outcome [1]: inactive
- outcome [2]: inactive
- outcome [3]: inactive
